Data reported in PubChem BioAssay AID1851 (National Center for Advancing Translational Sciences (NCATS), 2009).
Out of some 16,000 compounds screened, about 5,800 (36%) were called active. About 23% were inconclusive and are not listed. The list shows a part of the results. A number with no mark means an inactive call. Calls follow the shape of the dose curve; as a rule, active = well fitted curve in the direction sought with a large enough effect; inconclusive = small, poorly fitted or top-dose-only effect, or effect the other way; inactive = no such curve, though single readings can be large or run the other way.

Each molecule was assayed against Cytochrome P450 2C19 (Homo sapiens) (UniProt P33261) (assay: Cytochrome panel assay with activity outcomes). Conditions: recombinant CYP, pro-luciferin dealkylation, luminescence, p450-cyp2c19; series mostly up to 57.1 µM.
% is scaled to controls: 0 for no effect and ±100 for the full control effect.

Sequence of Cytochrome P450 2C19 (Homo sapiens) (P33261 whole entry, looked up): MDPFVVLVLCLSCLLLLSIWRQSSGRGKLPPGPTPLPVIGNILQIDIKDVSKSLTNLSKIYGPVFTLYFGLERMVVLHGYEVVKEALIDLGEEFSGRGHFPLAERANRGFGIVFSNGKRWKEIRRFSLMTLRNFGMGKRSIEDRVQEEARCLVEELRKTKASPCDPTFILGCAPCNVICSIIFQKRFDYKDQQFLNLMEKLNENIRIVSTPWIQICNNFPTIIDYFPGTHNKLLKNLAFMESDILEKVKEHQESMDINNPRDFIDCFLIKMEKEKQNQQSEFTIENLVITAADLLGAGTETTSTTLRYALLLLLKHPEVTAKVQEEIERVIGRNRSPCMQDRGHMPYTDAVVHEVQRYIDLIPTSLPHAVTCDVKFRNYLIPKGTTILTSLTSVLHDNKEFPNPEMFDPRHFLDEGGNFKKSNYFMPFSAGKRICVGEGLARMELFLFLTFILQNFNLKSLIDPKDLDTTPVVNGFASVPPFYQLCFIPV

Structure (SMILES)	AC50	activity, negative = inhibition
CCN(CC)C(=O)N1CCN(C)CC1	–	-6.34% [at 25.6 µM]
c1cncc(-c2ccc3ncnc(NC4CCNCC4)c3c2)c1	inactive	–
O=C(O)CC[C@@H](C(=O)O)N1C(=O)c2ccccc2C1=O	inactive	–
Cc1cc(N)c2cc(NC(=O)Nc3ccc4nc(C)cc(N)c4c3)ccc2n1	–	-6.46% [at 11.4 µM]
CC(C)(CN)CN	–	26.4% [at 11.4 µM]
Cc1ccc(Nc2nc(Cl)nc(N(C)C#N)n2)cc1	25.1 µM (active)	–
CN(C)c1ncc2ncc(=O)n(CCc3ccccc3)c2n1	2 µM (active)	–
COc1ccc(/C=N/NC(=O)C2CCN(c3ncc(C(F)(F)F)cc3Cl)CC2)cc1	inactive	–
CCC(CC)c1nnc(NC(=O)COc2ccc3c(C)cc(=O)oc3c2)s1	inactive	–
O=c1c(CCc2ccccc2)nc2cncnc2n1-c1ccccc1	10 µM (active)	–
CCN(CC)C(=O)CSc1nc2ccc(NC(=O)CSc3nnc(COc4ccccc4C)n3C)cc2s1	2.82 µM (active)	–
CCCc1nnc(SCC(=O)N2CCCC(C)C2)n1CC1CCCO1 (configuration not stated)	inactive	–
CCOC(=O)c1sc(C)c(C(=O)NCC(C)(C)CN(C)C)c1N	28.2 µM (active)	–
COC(=O)C1Cc2c([nH]c3ccccc23)CN1 (configuration not stated)	3.98 µM (active)	–
CCOc1ccc(OCCOc2ncnc3ccccc23)cc1	10 µM (active)	–
O=S(=O)(N/N=C\C=C\c1ccccc1)c1ccc(Br)cc1	2 µM (active)	–
O=C1c2cccc3c(Nc4ccccc4Cl)c([N+](=O)[O-])cc(c23)C(=O)N1CCO	3.98 µM (active)	–
CC(C)CNC(=O)c1ccc(COc2ccc(Cl)cc2Cl)o1	10 µM (active)	–
COc1ccc(/C(C)=N/NC(=O)c2ccc(CSc3cccc4cccnc34)cc2)cc1OC	2.51 µM (active)	–
N#Cc1cccc(-c2nc(Nc3ccncc3)c3ccccc3n2)c1	inactive	–
Cc1ccnc(NCn2nnc3ccccc32)c1	15.8 µM (active)	–
O=S(=O)(O)c1cc(N=Nc2cccc3ccccc23)c(O)c2ncccc12	–	-29.3% [at 11.4 µM]
Cc1cccc(CNc2cc(-c3ccc(N(C)C)cc3)ncn2)c1	3.16 µM (active)	–
CC(N)=NCc1cccc(CN)c1	inactive	–
CN1CCc2cc(Cl)c(O)cc2[C@H](c2ccccc2)C1	inactive	–

Structure (SMILES)	AC50	activity, negative = inhibition
COc1ccc(O)c(/C=N/NC(=O)c2ccc(OCc3cccc(Br)c3)cc2)c1	inactive	–
O=C(NC1CCCC1)C1CC(c2ccc(F)cc2)=NO1 (configuration not stated)	10 µM (active)	–
CC(=O)N1CCC2(CCCN(C(=O)Nc3cccc(F)c3)C2)CC1	inactive	–
Cc1ccccc1Cn1cc(NC(=O)CSc2nc3c(c(C(F)(F)F)n2)CCc2ccccc2-3)cn1	3.98 µM (active)	–
N#Cc1cccc(-c2cncnc2NCc2ccccc2)c1	7.94 µM (active)	–
CCCCCCCCCCCCCCC[C@@H](O)[C@@H](N)CO	inactive	–
COc1ccc(-n2nc3cc(C)c(NC(=S)NC(=O)c4ccccc4C)cc3n2)cc1	inactive	–
FC(F)(F)c1cc(Sc2ccccc2)nc(-c2ccccn2)n1	inactive	–
Cc1cccc(C)c1OCC(O)CNC(C)(C)C (configuration not stated)	inactive	–
C=CC1=C(C(=O)O)N2C(=O)[C@@H](NC(=O)/C(=N\OCC(=O)O)c3csc(N)n3)[C@@H]2SC1	–	21.8% [at 25.6 µM]
COCC(=O)N1CCC2(CC1)CCN(C(=O)Nc1cccc(F)c1)CC2	inactive	–
Nc1ccc(S(=O)(=O)NCc2nccs2)cc1	0.0794 µM (active)	–
COc1cc(NC(=O)c2cc3nc(-c4ccccc4)cc(-c4ccccc4)n3n2)cc(OC)c1OC	6.31 µM (active)	–
N#C/C(=C\c1ccc(O)c(O)c1)C(=O)OCCc1cccs1	6.31 µM (active)	–
Cn1c(=O)n(C)c2cc(/C=N/n3cnnc3)ccc21	17.8 µM (active)	–
O=C1C(=O)N(c2cccc(Cl)c2)C(c2ccccc2[N+](=O)[O-])/C1=C(\O)c1ccccc1 (configuration not stated)	20 µM (active)	–
COc1ncc2ncc(=O)n(C)c2n1	inactive	–
NCC[C@H]1CCC[C@H](CCN)N1	inactive	–
O=c1c(-c2nnc(SCc3ccc(Cl)c(Cl)c3)o2)cccn1Cc1ccccc1	1.41 µM (active)	–
CC(=O)OC[C@H]1O[C@@H](O/N=C\[C@@H](C)[C@H](OCc2ccccc2)C(C)C)[C@H](OC(C)=O)[C@@H](OC(C)=O)[C@H]1OC(C)=O	–	12.9% [at 11.4 µM]
Clc1ccccc1-c1nc(Nc2ccncc2)c2ccccc2n1	5.01 µM (active)	–
Clc1ccc2c(c1)N=C(N1CCNCC1)c1ccccc1N2	inactive	–
O=C1[C@@H]2[C@H]3[C@H](O)[C@H](O)C/C(=N/OCc4ccccc4)[C@@H]3CC[C@H]2C(=O)N1c1ccc(F)cc1F	–	-20.4% [at 11.4 µM]
O=C(c1cccc(F)c1)N1CCC2(CC1)CCN(c1ccc(-c3ccccc3)cc1)CC2	inactive	–
COc1ncc2nc(-c3cc(F)cc(F)c3)c(=O)n(-c3ccccc3)c2n1	inactive	–

Structure (SMILES)	AC50	activity, negative = inhibition
O=C(c1csnn1)N1CCC2(CC1)CCN(c1ccccc1)CC2	inactive	–
Cc1nn(C(=O)c2ccco2)c(C)c1Sc1ccccc1	6.31 µM (active)	–
O=C(CSc1nnc(-c2ccccc2)n1-c1ccccc1)c1cccs1	0.631 µM (active)	–
CCNc1ncc2nc(-c3ccccc3)c(=O)n(C)c2n1	inactive	–
CSc1ccc(CNc2ccc(C)c(C)c2)cc1	0.0316 µM (active)	–
COc1ccc2[nH]cc(CCNc3nc(-c4ccoc4)nc4ccccc34)c2c1	1.58 µM (active)	–
COc1cccc(-c2cc(C(=O)Nc3cccc(O)c3)no2)c1	3.16 µM (active)	–
O=C(O)c1cc(N=Cc2ccccc2O)cc(C(=O)O)c1	–	8.41% [at 11.4 µM]
COc1ccc([N+](=O)[O-])cc1NC(=S)NC(NC(=O)Cc1ccc(OC)c(OC)c1)C(Cl)(Cl)Cl (configuration not stated)	0.708 µM (active)	–
O=C1CSC(c2ccccc2F)N1c1cc(Cl)ccc1O (configuration not stated)	0.891 µM (active)	–
Cn1cccc1C(=O)N1CCC2(CCCN(c3ccccc3)C2)CC1	7.94 µM (active)	–
O=C1C=C[C@@H](O)[C@H]2[C@@H]3C(=O)N(c4cccc(Oc5ccccc5)c4)C(=O)[C@@H]3CC[C@H]12	–	-33.5% [at 11.4 µM]
CC[N+](CC)(CC)CCOc1ccc(/C=C\c2ccccc2)cc1	inactive	–
O=C(c1ccco1)N1CCC2(CCN(Cc3ccncc3)CC2)CC1	inactive	–
OCCN=C1CCCc2c1[nH]c1ccc(Br)cc21	inactive	–
C=CCN1C(=NC(=O)CC)SC2CS(=O)(=O)CC21 (configuration not stated)	inactive	–
Cn1ncc(C#N)c1NC(=O)C1CC(c2ccc(Cl)cc2)=NO1 (configuration not stated)	0.316 µM (active)	–
COc1cc([C@H](O)CO)ccc1O	inactive	–
COc1ccccc1CN1CCC2(CC1)CCN(S(=O)(=O)c1ccccc1)CC2	inactive	–
CCn1c(CC(=O)Nc2ccc(C)cc2)nnc1SCC(=O)Nc1nc(C)cs1	inactive	–
CS(=O)(=O)N(Cc1cc2ccccc2[nH]c1=O)C1CCCCC1	15.8 µM (active)	–
Cc1cc(Cc2cc(C)cc(C(C)(C)C)c2O)c(O)c(Cc2cc(C)cc(C(C)(C)C)c2O)c1	3.16 µM (active)	–
Oc1c(Cl)cc(C(c2cc(Cl)c(O)c(Cl)c2)C(c2cc(Cl)c(O)c(Cl)c2)c2cc(Cl)c(O)c(Cl)c2)cc1Cl	2.51 µM (active)	–
O=C1c2cccc3cccc(c23)C(=O)N1CC1CCN(CC(O)COc2ccc3ccccc3c2)CC1 (configuration not stated)	7.08 µM (active)	–
CCCc1c(O)c2ccccc2n(-c2ccccc2)c1=O	11.2 µM (active)	–

Structure (SMILES)	AC50	activity, negative = inhibition
COc1ccc(-c2nc3cnc(N4CCN(C)CC4)nc3n(C)c2=O)cc1	inactive	–
C/C=C\C[C@H](C)[C@H](O)[C@H]1C(=O)N[C@@H](CC)C(=O)N(C)CC(=O)N(C)[C@@H](CC(C)C)C(=O)N[C@@H](C(C)C)C(=O)N(C)[C@@H](CC(C)C)C(=O)N[C@@H](C)C(=O)N[C@@H](C)C(=O)N(C)[C@@H](CC(C)C)C(=O)N(C)[C@@H](CC(C)C)C(=O)N(C)[C@@H](C(C)C)C(=O)N1C	inactive	–
COc1cccc(Cn2c(=O)c(-c3cn(C)c4ccccc34)nc3cnc(N4CCOCC4)nc32)c1	inactive	–
Cc1ccc(N=Nc2c(O)ccc3cc(S(=O)(=O)O)ccc23)cc1	–	6.68% [at 11.4 µM]
Cc1cc([N+](=O)[O-])nn1Cc1ccccc1F	11.2 µM (active)	–
O=C(Nc1ccccc1N1CCOCC1)c1ccccc1[N+](=O)[O-]	inactive	–
CC1(C)CC(NC(=O)c2ccc3c(c2)OCO3)CC(C)(C)N1	inactive	–
Cc1cccc(C(CC(=O)N2CCCC2)c2ccccc2)c1O (configuration not stated)	1.41 µM (active)	–
CCN(CC)C(=O)c1ccc(O)c(OC)c1	inactive	–
CC1=NNC(=S)NCCCN2CCN(CCCNC(=S)NN=C(C)C=NNC(=S)NCCCN3CCN(CCCNC(=S)NN=C1)CC3)CC2	–	27% [at 11.4 µM]
CC(=O)OCC(=O)[C@@]1(O)[C@H](C)C[C@@H]2[C@H]3CCC4=CC(=O)C=C[C@]4(C)[C@]3(F)[C@@H](O)C[C@@]21C	inactive	–
Oc1cc(O)c2c(c1)O[C@H](c1ccc(O)c(O)c1)[C@@H](O)[C@@H]2c1c(O)cc(O)c2c1O[C@@H](c1ccc(O)c(O)c1)[C@H](O)C2	–	-23.6% [at 11.4 µM]
O=S1(=O)C=C(SCc2cccc(Cl)c2)Nc2ccccc21	0.891 µM (active)	–
CCCCN(C)C(=O)c1coc(=O)c2ccccc12	inactive	–
C[C@H]1/C=C\CC(=O)OC[C@H](C)C(=O)N2CCC[C@@H]2C(=O)OC1	–	-9.53% [at 11.4 µM]
CCOC(=O)CSc1ncc(OC)c(Sc2ccc(Cl)cc2)n1	1.78 µM (active)	–
CC(C)(C)OC(=O)NCCc1nnc(SCC(=O)Nc2cccc(Cl)c2)o1	3.98 µM (active)	–
NCc1ccccc1CC(=O)N[C@@H]1C(=O)N2C(C(=O)O)=C(CSc3nnnn3CC(=O)O)CS[C@@H]12	inactive	–
Cc1ccc(SCc2[nH]nc3c2C(C(C)C)C(C#N)=C(N)O3)cc1 (configuration not stated)	3.16 µM (active)	–
COc1ccc(S(=O)(=O)NC2(C(F)(F)F)N=C3SCCN3C2=O)cc1 (configuration not stated)	22.4 µM (active)	–
Cc1cc(NC(=O)C2=C(O)c3ccccc3S(=O)(=O)N2C)no1	inactive	–
Cc1cc(C)n(-c2cc(N3CCN(C(=O)c4ccc(C(C)(C)C)cc4)CC3)ccc2[N+](=O)[O-])n1	2.82 µM (active)	–
